Inconclusive results are not listed. A call without a number means that no potency is given here. The source made the active and inactive calls. Unless noted, the call rests on the fitted dose curve; in most records, active means well fitted curve in the direction sought with a large enough effect in the repeat runs; inconclusive means weak or mixed curves; inactive means no such curve, though single readings can be large; an effect the other way counts as inactive or inconclusive.
Assays:
[1] = target: Aryl hydrocarbon receptor (Homo sapiens) (UniProt P35869); assay: qHTS assay to identify small molecule that activate the aryl hydrocarbon receptor (AhR) signaling pathway (AID 743085);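 further: HG2L7.5c1 human HepG2 liver cells with stably integrated DRE-driven firefly reporter; series mostly up to about 70 µM; nearly all actives have a fitted effect of over 15% in size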
Chain of Aryl hydrocarbon receptor (Homo sapiens) (P35869 whole entry, looked up): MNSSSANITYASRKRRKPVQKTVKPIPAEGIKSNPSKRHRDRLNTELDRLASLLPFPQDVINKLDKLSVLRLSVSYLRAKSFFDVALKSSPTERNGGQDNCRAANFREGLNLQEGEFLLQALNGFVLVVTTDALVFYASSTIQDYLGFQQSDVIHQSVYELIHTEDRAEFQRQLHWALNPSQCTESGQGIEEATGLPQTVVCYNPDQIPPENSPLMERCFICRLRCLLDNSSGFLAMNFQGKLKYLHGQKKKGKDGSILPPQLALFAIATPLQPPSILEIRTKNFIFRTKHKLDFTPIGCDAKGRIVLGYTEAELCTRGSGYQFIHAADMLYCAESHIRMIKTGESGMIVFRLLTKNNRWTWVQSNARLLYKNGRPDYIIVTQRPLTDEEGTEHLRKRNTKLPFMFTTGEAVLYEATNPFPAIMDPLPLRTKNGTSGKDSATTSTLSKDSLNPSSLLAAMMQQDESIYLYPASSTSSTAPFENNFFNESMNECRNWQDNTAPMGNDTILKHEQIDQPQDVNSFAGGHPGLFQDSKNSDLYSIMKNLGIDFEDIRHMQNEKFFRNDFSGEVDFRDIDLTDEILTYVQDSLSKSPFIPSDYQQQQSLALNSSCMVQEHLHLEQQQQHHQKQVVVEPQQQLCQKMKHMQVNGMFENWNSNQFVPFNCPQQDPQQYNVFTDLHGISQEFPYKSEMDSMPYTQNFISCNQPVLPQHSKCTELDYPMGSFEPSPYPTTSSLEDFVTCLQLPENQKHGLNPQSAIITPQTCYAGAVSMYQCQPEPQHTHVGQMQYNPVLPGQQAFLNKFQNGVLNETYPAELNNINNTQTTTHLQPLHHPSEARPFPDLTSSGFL
Summary of the method: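 Cell line HG2L7.5c1 (human hepatoma, 20× DRE-luc). Plated, 5 h 37C, compound/DMSO added, 24 h 37C. CellTiter-Fluor 30 min 37C → fluorescence; then ONE-Glo 30 min RT → luminescence.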

[2] = qHTS assay to identify small molecule that activate the aryl hydrocarbon receptor (AhR) signaling pathway - cell viability counter screen (AID 743086);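 further: HepG2 liver cells carrying the AhR DRE luciferase reporter; series mostly up to about 70 µM; nearly all actives have a fitted effect of over 45% in size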
Summary of the method: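 Cytotoxicity counter screen: CellTiter-Fluor signal (30 min, 37 C) in 4000 HepG2 cells/well carrying the DRE-luciferase reporter, following 24 h compound exposure at 37 C.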

[3] = target: Peroxisome proliferator-activated receptor gamma (Homo sapiens) (UniProt P37231); assay: qHTS assay to identify small molecule agonists of the peroxisome proliferator-activated receptor gamma (PPARg) signaling pathway (AID 743094; active means well fitted activation curve with a large enough effect in the signal ratio in the repeat runs, not every such curve was filed as active; the % refers to the signal ratio)
Chain of Peroxisome proliferator-activated receptor gamma (Homo sapiens) (P37231 whole entry, looked up): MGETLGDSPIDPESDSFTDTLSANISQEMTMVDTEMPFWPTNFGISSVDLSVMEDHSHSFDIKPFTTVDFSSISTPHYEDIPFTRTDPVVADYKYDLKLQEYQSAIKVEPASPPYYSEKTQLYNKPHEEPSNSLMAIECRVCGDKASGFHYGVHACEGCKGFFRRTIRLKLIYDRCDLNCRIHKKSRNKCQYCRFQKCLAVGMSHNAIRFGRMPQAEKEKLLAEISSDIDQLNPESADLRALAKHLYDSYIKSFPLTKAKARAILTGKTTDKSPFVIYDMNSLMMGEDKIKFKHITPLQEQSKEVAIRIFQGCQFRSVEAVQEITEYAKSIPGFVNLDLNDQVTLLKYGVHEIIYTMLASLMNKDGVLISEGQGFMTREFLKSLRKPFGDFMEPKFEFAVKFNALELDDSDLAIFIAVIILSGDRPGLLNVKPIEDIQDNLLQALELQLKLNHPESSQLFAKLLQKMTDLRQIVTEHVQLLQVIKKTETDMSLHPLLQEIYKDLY
Summary of the method: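 Cell-based bla reporter, HEK293H background, PPARg-driven UAS. Pre-incubation 5 h, 37C, 5% CO2. Compound 17 h, 37C. Substrate 1 h RT; fluorescence.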

[4] = qHTS assay to identify small molecule antagonists of the peroxisome proliferator-activated receptor gamma (PPARg) signaling pathway - cell viability counter screen (AID 743194); further: nearly all actives have a fitted effect of over 55% in size
Summary of the method: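 Viability was measured as CellTiter-Glo luminescence in GeneBLAzer PPARg UAS-bla HEK293H cells. These cells had been exposed 17 h at 37 C to compounds together with rosiglitazone at 50 nM final, with the beta-lactamase readout taken in the same wells.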

[5] = qHTS assay for small molecule agonists of the antioxidant response element (ARE) signaling pathway (AID 743202; active means well fitted activation curve with a large enough effect in the signal ratio in the repeat runs, not every such curve was filed as active; the % refers to the signal ratio; further: potency means the concentration at half of the fitted maximal effect)
Summary of the method: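 After 16 hours of compound treatment at 37 C, HepG2 cells with a stably integrated ARE-driven beta-lactamase reporter were loaded 2 hours at room temperature with LiveBLAzer B/G FRET substrate and fluorescence intensity measured.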

[6] = qHTS assay for small molecule agonists of the antioxidant response element (ARE) signaling pathway - cell viability counter screen (AID 743203; calls by dose curve; further: nearly all actives have a fitted effect of over 55% in size)
Summary of the method: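 Measured in the same wells as the beta-lactamase ARE reporter, this read-out is CellTiter-Glo luminescence from HepG2 ARE-bla cells given compounds for 16 hrs.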

[7] = qHTS assay for small molecule activators of the heat shock response signaling pathway - cell viability counter screen (AID 743209); further: nearly all actives have a fitted effect of over 50% in size
Summary of the method: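 Same-well multiplex: after 2.5 h room-temperature incubation with LiveBLAzer B/G substrate and fluorescence reading, CellTiter-Glo reagent was added to HSE-bla HeLa cells that had received compound for 5 h at 37 C; luminescence read after 30 min.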

[8] = qHTS assay for small molecule activators of the heat shock response signaling pathway (AID 743210; active means well fitted activation curve with a large enough effect in the signal ratio in the repeat runs, with a control signal flat, not every such curve was filed as active; the % refers to the signal ratio; further: series mostly up to about 63 µM)
Summary of the method: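 Compound exposure lasted 5 h at 37 C in HeLa cells carrying a heat-shock-element-driven beta-lactamase reporter. Read-out: fluorescence intensity after 2.5 h room-temperature loading with LiveBLAzer B/G FRET substrate.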

[9] = qHTS assay to identify small molecule agonists of the peroxisome proliferator-activated receptor delta (PPARd) signaling pathway - cell viability counter screen (AID 743211); further: nearly all actives have a fitted effect of over 55% in size
Summary of the method: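 HEK293H PPARd-bla, 3000 cells/well; 5 h preincubation 37C/5% CO2; cpd in DMSO, 17 h 37C; B/G FRET substrate 2 h RT; CellTiter-Glo 30 min RT, luminescence.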

[10] = target: Peroxisome proliferator-activated receptor delta (Homo sapiens) (UniProt Q03181); assay: qHTS assay to identify small molecule agonists of the peroxisome proliferator-activated receptor delta (PPARd) signaling pathway (AID 743212; calls by dose curve;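 further: HEK293H cells with PPARd UAS beta-lactamase reporter GeneBLAzer system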)
Chain of Peroxisome proliferator-activated receptor delta (Homo sapiens) (Q03181 whole entry, looked up): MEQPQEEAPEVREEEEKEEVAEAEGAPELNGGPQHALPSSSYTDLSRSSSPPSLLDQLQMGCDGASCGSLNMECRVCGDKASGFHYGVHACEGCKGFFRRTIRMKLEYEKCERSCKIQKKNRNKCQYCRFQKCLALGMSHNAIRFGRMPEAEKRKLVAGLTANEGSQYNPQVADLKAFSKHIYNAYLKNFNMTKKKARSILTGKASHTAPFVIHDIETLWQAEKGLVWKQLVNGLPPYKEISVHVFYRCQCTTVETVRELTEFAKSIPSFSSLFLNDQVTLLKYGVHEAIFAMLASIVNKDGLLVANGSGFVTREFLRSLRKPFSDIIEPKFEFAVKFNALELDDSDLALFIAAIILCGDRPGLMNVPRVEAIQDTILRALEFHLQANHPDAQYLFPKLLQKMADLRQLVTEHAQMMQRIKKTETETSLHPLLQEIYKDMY
Summary of the method: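 Beta-lactamase reporter readout: a ratiometric FRET signal from the LiveBLAzer substrate after 2 h at room temperature. Compound exposure at 37 °C in PPARδ-bla HEK293H cells driven by an upstream activator sequence.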

[11] = qHTS assay to identify small molecule antagonists of the peroxisome proliferator-activated receptor delta (PPARd) signaling pathway - cell viability counter screen (AID 743213); further: nearly all actives have a fitted effect of over 50% in size
Summary of the method: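 PPARd-bla HEK293H cells (3000/well) got compound plus 300 nM L165041 agonist for 17 h at 37 C. Viability in the same wells came from CellTiter-Glo luminescence after 30 min at room temperature.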

[12] = target: Bile acid receptor (Homo sapiens) (UniProt Q96RI1); assay: qHTS assay to identify small molecule antagonists of the farnesoid-X-receptor (FXR) signaling pathway (AID 743217; active means well fitted inhibition curve with a large enough effect in the signal ratio in the repeat runs, not every such curve was filed as active; the % refers to the signal ratio)
Chain of Bile acid receptor (Homo sapiens) (Q96RI1 whole entry, looked up): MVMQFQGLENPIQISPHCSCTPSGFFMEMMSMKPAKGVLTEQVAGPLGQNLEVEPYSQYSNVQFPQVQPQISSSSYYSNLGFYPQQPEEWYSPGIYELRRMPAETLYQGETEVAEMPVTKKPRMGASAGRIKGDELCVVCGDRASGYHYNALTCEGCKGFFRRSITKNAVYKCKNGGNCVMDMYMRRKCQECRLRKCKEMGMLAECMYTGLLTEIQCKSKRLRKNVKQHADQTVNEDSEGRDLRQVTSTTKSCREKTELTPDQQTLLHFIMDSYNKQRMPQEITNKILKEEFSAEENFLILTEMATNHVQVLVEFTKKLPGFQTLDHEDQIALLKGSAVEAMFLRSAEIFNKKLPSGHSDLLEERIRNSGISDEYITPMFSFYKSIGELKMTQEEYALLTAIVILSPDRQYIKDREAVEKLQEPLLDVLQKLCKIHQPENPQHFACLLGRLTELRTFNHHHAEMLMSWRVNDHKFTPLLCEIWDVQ
Summary of the method: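 FRET fluorescence after 2 h room-temperature LiveBLAzer loading gives the readout. Prior step: FXR-bla HEK 293T cells, seeded and incubated 5 h, received test compounds plus 50 uM final CDCA for 16 h at 37 °C.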

[13] = qHTS assay to identify small molecule agonists of the farnesoid-X-receptor (FXR) signaling pathway - cell viability counter screen (AID 743218); further: nearly all actives have a fitted effect of over 45% in size
Summary of the method: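 Readout: CellTiter-Glo luminescence, 30 min RT, multiplexed after the FXR-bla FRET reading. HEK 293T FXR-UAS-bla cells received compound 5 h post-plating and were incubated 16 h at 37 C.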

[14] = target: Bile acid receptor (Homo sapiens) (UniProt Q96RI1); assay: qHTS assay to identify small molecule agonists of the farnesoid-X-receptor (FXR) signaling pathway (AID 743220; active means well fitted activation curve with a large enough effect in the signal ratio in the repeat runs, not every such curve was filed as active; the % refers to the signal ratio)
Summary of the method: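 FXR-UAS-bla HEK 293T cells carrying a UAS-driven beta-lactamase reporter were plated for 5 h at 37C/5% CO2, then exposed to DMSO-dissolved Tox21 10K compounds for 16 h at 37C. A LiveBLAzer B/G FRET substrate was loaded for 2 h at room temperature before fluorescence reading.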

[15] = qHTS assay to identify small molecule antagonists of the farnesoid-X-receptor (FXR) signaling pathway - cell viability counter screen (AID 743221; active means well fitted cell-killing curve with a large enough effect in the repeat runs, not every such curve was filed as active; further: nearly all actives have a fitted effect of over 50% in size)
Summary of the method: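 Luminescence from CellTiter-Glo measures cytotoxicity in GeneBLAzer FXR-UAS-bla HEK 293T cells. Cells were exposed to compounds with 50 uM chenodeoxycholic acid (final) for 16 h at 37 C, in wells also used for the reporter readout.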

[16] = target: Vitamin D3 receptor (Homo sapiens) (UniProt P11473); assay: qHTS assay to identify small molecule agonists of the vitamin D receptor (VDR) signaling pathway (AID 743222; calls by dose curve)
Chain of Vitamin D3 receptor (Homo sapiens) (P11473 whole entry, looked up): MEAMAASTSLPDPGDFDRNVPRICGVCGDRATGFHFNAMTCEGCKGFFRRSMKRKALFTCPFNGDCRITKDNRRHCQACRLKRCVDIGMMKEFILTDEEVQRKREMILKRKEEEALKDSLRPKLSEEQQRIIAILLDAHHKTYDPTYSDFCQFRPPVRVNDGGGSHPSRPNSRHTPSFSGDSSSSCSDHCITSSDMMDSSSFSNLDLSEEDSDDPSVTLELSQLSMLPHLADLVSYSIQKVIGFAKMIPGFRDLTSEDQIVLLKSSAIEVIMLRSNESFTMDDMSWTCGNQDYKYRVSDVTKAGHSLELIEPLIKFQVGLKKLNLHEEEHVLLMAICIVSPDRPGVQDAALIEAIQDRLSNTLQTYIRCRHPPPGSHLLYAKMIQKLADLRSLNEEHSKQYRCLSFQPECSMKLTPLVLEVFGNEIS
Summary of the method: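 Following 4 h attachment at 37C, VDR-bla cells (2,000 per well) received DMSO-dissolved compounds or controls. After 16 h incubation, LiveBLAzer B/G FRET substrate was added and fluorescence read 2 h later at room temperature.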

[17] = qHTS assay to identify small molecule agonists of the vitamin D receptor (VDR) signaling pathway - cell viability counter screen (AID 743224); further: series mostly up to about 63 µM; nearly all actives have a fitted effect of over 50% in size
Summary of the method: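 In parallel with the bla FRET readout, cytotoxicity toward VDR-bla cells after 16 h compound exposure was assessed by CellTiter-Glo, with luminescence recorded after a 30 min room-temperature incubation.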

[18] = target: Peroxisome proliferator-activated receptor gamma (Homo sapiens) (UniProt P37231); assay: qHTS assay to identify small molecule antagonists of the peroxisome proliferator-activated receptor gamma (PPARg) signaling pathway (AID 743191; calls by dose curve; further: series mostly up to about 63 µM; nearly all actives have a fitted effect of over 30% in size)
Summary of the method: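 Beta-lactamase reporter under UAS control in HEK293H PPARg-bla cells; compound treatment 17 h at 37C. Read-out: fluorescence intensity after 1 h room-temperature incubation with LiveBLAzer B/G FRET substrate.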

[19] = target: Peroxisome proliferator-activated receptor delta (Homo sapiens) (UniProt Q03181); assay: qHTS assay to identify small molecule antagonists of the peroxisome proliferator-activated receptor delta (PPARd) signaling pathway (AID 743215; active means well fitted inhibition curve with a large enough effect in the signal ratio in the repeat runs, not every such curve was filed as active; the % refers to the signal ratio;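 further: cells stimulated with agonist L165041 at 300 nM final during compound exposure; series mostly up to about 62 µM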)
Summary of the method: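 Fluorescence from cleaved LiveBLAzer B/G FRET substrate (2 h, room temperature) reports PPARd-driven beta-lactamase in HEK293H UAS-bla cells. Cells had been treated 17 h at 37 C with compound plus 300 nM final L165041.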

[20] = target: Vitamin D3 receptor (Homo sapiens) (UniProt P11473); assay: qHTS assay to identify small molecule antagonists of the vitamin D receptor (VDR) signaling pathway (AID 743223; active means well fitted inhibition curve with a large enough effect in the signal ratio in the repeat runs, not every such curve was filed as active; the % refers to the signal ratio)
Summary of the method: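 Antagonist mode uses 1alpha,25-dihydroxyvitamin D3 at 3 nM final as stimulus. VDR-bla cells receive compounds in DMSO, incubate 16 h at 37C, then a beta-lactamase FRET substrate for 2 h at room temperature before fluorescence measurement.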

SMILES | Potency [1] | Potency [2] | Potency [3] | Potency [4] | Potency [5] | Potency [6] | Potency [7] | Potency [8] | Potency [9] | Potency [10] | Potency [11] | Potency [12] | Potency [13] | Potency [14] | Potency [15] | outcome [16] | Potency [17] | Potency [18] | Potency [19] | outcome [20]
CCOC(=O)CC(=O)C(=O)OCC | inactive | inactive | inactive | inactive | inactive | inactive | inactive | inactive | inactive | inactive | inactive | inactive | inactive | inactive | inactive | inactive | inactive |  |  | 
CC(=O)Nc1ccccc1C | inactive | inactive | inactive | inactive | inactive | inactive | inactive | inactive | inactive | inactive | inactive |  | inactive |  | inactive | inactive |  | inactive |  | 
CC(C)C(OC(=O)c1ccccc1)C(C)(C)COC(=O)c1ccccc1 (centres undefined) | inactive | inactive | inactive | inactive | inactive | inactive | inactive | inactive | inactive | inactive | inactive |  | inactive |  | inactive |  |  |  | inactive | inactive
CCCCCCOC(=O)C(C)C | inactive | inactive | inactive | inactive | inactive | inactive | inactive | inactive | inactive | inactive | inactive | inactive | inactive | inactive | inactive | inactive | inactive |  | inactive | inactive
C=CC(=O)NCOCC(C)C | inactive | inactive | inactive | inactive |  | inactive | inactive | inactive | inactive |  | inactive | inactive | inactive | inactive |  | inactive | inactive | inactive |  | 
CCOC(=N)CC(=O)OCC | inactive | inactive | inactive | inactive | inactive | inactive | inactive | inactive |  | inactive | inactive |  | inactive |  | inactive |  | inactive |  | inactive | 
O=S1OCCO1 | inactive | inactive | inactive | inactive | inactive | inactive | inactive | inactive | inactive |  | inactive |  | inactive |  | inactive | inactive | inactive | inactive |  | inactive
CC(=O)[C@H]1CC[C@H]2[C@@H]3C=CC4=CC(=O)CC[C@@]4(C)[C@@H]3CC[C@]12C | inactive | inactive | inactive | inactive | 13.3 µM (active) | inactive | inactive | inactive | inactive |  | inactive |  |  | inactive | inactive |  | inactive |  |  | 

From PubChem BioAssay (Tox21)
